In brackets after ≈: the same amount, converted by molar mass. The whole screen tested about 1,100 compounds, of which about 170 (15%) were called active. No rule for the calls is given here. A selection follows.
Assay: Mycobacterium tuberculosis H37Rv growth inhibition, confirmatory dose response, cytotoxicity (AID 1332);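 as to CC50: Vero cells exposed to compounds for 72 hours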;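 as to IC50: bacteria incubated 7 days before adding Alamar blue readout reagent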
Settings: M. tuberculosis H37Rv growth inhibition; CC50: measured here: Vero cell cytotoxicity; IC50: measured here: IC50 H37Rv replicates

| SMILES | IC50 | outcome | CC50 |
| --- | --- | --- | --- |
| CCn1cc(C(=O)O)c(=O)c2cnc(N3CCCC3)nc21 | > 20 µg/mL | inactive |  |
| C[N+]1(C)C[C@@H](O)C[C@H]1C(=O)[O-] | > 20 µg/mL | inactive |  |
| Cc1cc2c(cc1S(N)(=O)=O)S(=O)(=O)CCC2 | > 20 µg/mL | inactive |  |
| CCC(=O)OCC(=O)[C@@]1(OC(=O)CC)[C@@H](C)C[C@H]2[C@@H]3CCC4=CC(=O)C=C[C@]4(C)[C@@]3(Cl)[C@@H](O)C[C@@]21C | > 20 µg/mL | inactive |  |
| CN1C(CC(O)c2ccccc2)CCCC1CC(O)c1ccccc1 (stereo not given) | > 20 µg/mL | inactive |  |
| CCCCOc1ccc(OCCCN2CCOCC2)cc1 | > 20 µg/mL | inactive |  |
| C=C1c2cccc(O)c2C(O)=C2C(=O)[C@]3(O)C(O)=C(C(N)=O)C(=O)[C@@H](N(C)C)[C@@H]3[C@@H](O)[C@H]12 | > 17.9 µg/mL | active |  |
| CC(=O)[C@H]1CC[C@H]2[C@@H]3C=CC4=CC(=O)CC[C@@]4(C)[C@@H]3CC[C@]12C | > 20 µg/mL | inactive |  |
| COC(=O)C1=CO[C@@H](C)[C@H]2CN3CCc4c([nH]c5ccccc45)[C@@H]3C[C@H]12 | > 20 µg/mL | inactive |  |
| CC1=CC(=O)C2=C(C)C[C@H](O)[C@@H]3[C@H](OC(=O)[C@H]3C)[C@@H]12 | > 20 µg/mL | inactive |  |
| CC(C)(C)NCC(O)COc1cccc2c1CC(O)C(O)C2 (stereo not given) | > 20 µg/mL | inactive |  |
| Nc1ccc(S(=O)(=O)c2ccc(N)cc2)cc1 | 9.09 µg/mL (≈ 36.6 µM) | active |  |
| CO[C@H]1C[C@H](O[C@H]2[C@H](C)[C@@H](O[C@@H]3O[C@H](C)C[C@H](N(C)C)[C@H]3OC(C)=O)[C@@H](C)C[C@@]3(CO3)C(=O)[C@H](C)[C@@H](OC(C)=O)[C@@H](C)[C@@H](C)OC(=O)[C@@H]2C)O[C@@H](C)[C@@H]1OC(C)=O | > 20 µg/mL | inactive |  |
| NCc1ccc(S(N)(=O)=O)cc1 | > 20 µg/mL | inactive |  |
| CC(C)(C)C(=O)OCOC(=O)[C@@H]1N2C(=O)[C@@H](NC(=O)[C@H](N)c3ccccc3)[C@H]2SC1(C)C | > 20 µg/mL | inactive |  |
| COc1ccc(C(=O)c2ccccc2O)c(O)c1 | > 20 µg/mL | inactive |  |
| CC(C)NC[C@@H](O)COc1cccc2ccccc12 | > 20 µg/mL | inactive |  |
| COc1ccc2c3c([nH]c2c1)[C@H]1C[C@H]2[C@H](C[C@@H](O)[C@H](OC)[C@H]2C(=O)O)CN1CC3 | > 20 µg/mL | inactive |  |
| C[N+]1(C)CCC[C@H]1C(=O)[O-] | > 20 µg/mL | inactive |  |
| CC(C)(C)CC(C)(C)c1ccc(OCCOCC[N+](C)(C)Cc2ccccc2)cc1 | 8 µg/mL | active |  |
| CCN1CCC[C@H]1CNC(=O)c1c(OC)ccc(Br)c1OC | > 20 µg/mL | inactive |  |
| Cn1c(-c2ccc3c(c2)OCO3)cc(=O)c2ccccc21 | > 20 µg/mL | inactive |  |
| COc1cc(NS(=O)(=O)c2ccc(N)cc2)nc(OC)n1 | 12.6 µg/mL (≈ 40.7 µM) | active |  |
| CCCC(=O)Nc1ccc(OCC(O)CNC(C)C)c(C(C)=O)c1 (stereo not given) | > 20 µg/mL | inactive |  |
| CCC[C@@H]1C[C@@H](C(=O)N[C@@H](C2O[C@H](SC)[C@H](O)[C@@H](O)[C@H]2O)[C@H](C)Cl)N(C)C1 (stereo not given in full) | 0.395 µg/mL (≈ 0.929 µM) | active |  |
| C=C[C@]12CN(C)[C@@H]3[C@H]4COC(CC41)[C@]1(C(=O)Nc4ccccc41)[C@@H]32 | > 20 µg/mL | inactive |  |

| SMILES | IC50 | outcome | CC50 |
| --- | --- | --- | --- |
| CCCCOc1cc(C(=O)NCCN(CC)CC)c2ccccc2n1 | > 20 µg/mL | inactive |  |
| CC(C(=O)O)c1ccc(C(=O)c2ccccc2)s1 (stereo not given) | > 20 µg/mL | inactive |  |
| CNCCC(Oc1ccc(C(F)(F)F)cc1)c1ccccc1 (stereo not given) | 9.88 µg/mL (≈ 32 µM) | active | > 6 µg/mL |
| COc1cc(C(=O)OCCCN2CCCN(CCCOC(=O)c3cc(OC)c(OC)c(OC)c3)CC2)cc(OC)c1OC | > 20 µg/mL | inactive |  |
| Cc1onc(-c2ccccc2Cl)c1C(=O)N[C@@H]1C(=O)N2[C@@H]1SC(C)(C)[C@@H]2C(=O)O | > 20 µg/mL | inactive |  |
| O=S(=O)(O)c1cc(O)ccc1O | > 20 µg/mL | inactive |  |
| CN(C)[C@@H]1C(=O)C(C(N)=O)=C(O)[C@@]2(O)C(=O)C3=C(O)c4c(O)ccc(Cl)c4[C@@](C)(O)C3C[C@@H]12 (stereo not given in full) | 13.2 µg/mL (≈ 27.5 µM) | active |  |
| COc1ccc2cc3[n+](cc2c1OC)CCc1cc2c(cc1-3)OCO2 | > 20 µg/mL | inactive |  |
| Cc1cccc(N(C)C(=S)Oc2ccc3ccccc3c2)c1 | > 20 µg/mL | inactive |  |
| C[C@@H]1O[C@@H](O[C@H]2[C@H](Oc3cc(O)c4c(c3)O[C@H](c3ccc(O)cc3)CC4=O)O[C@H](CO)[C@@H](O)[C@@H]2O)[C@H](O)[C@H](O)[C@H]1O | > 20 µg/mL | inactive |  |
| COC(=O)[C@@H]1[C@H]2C[C@H]3c4[nH]c5ccccc5c4CCN3C[C@@H]2CC[C@@H]1O | > 20 µg/mL | inactive |  |
| CC(=O)N=c1sc(S(N)(=O)=O)nn1C | > 20 µg/mL | inactive |  |
| CN1CCCCC1CCN1c2ccccc2Sc2ccc(S(C)=O)cc21 (stereo not given) | > 20 µg/mL | inactive |  |
| C=C1c2c(Cl)ccc(O)c2C(O)=C2C(=O)[C@]3(O)C(O)=C(C(N)=O)C(=O)[C@@H](N(C)C)[C@@H]3[C@@H](O)C12 (stereo not given in full) | 3.86 µg/mL (≈ 8.1 µM) | active | > 6 µg/mL |
| c1ccc(CNc2ncnc3nc[nH]c23)cc1 | > 20 µg/mL | inactive |  |
| CC(C)(C)CC(C)(C)c1ccc(OCOCCOCCO)c(Cc2cc(C(C)(C)CC(C)(C)C)cc(Cc3cc(C(C)(C)CC(C)(C)C)ccc3OCOCCOCCO)c2OCOCCOCCO)c1 | > 20 µg/mL | inactive |  |
| CO[C@H]1C[C@H](O[C@H]2[C@H](C)[C@@H](O[C@@H]3O[C@H](C)C[C@H](N(C)C)[C@H]3O)[C@@H](C)C[C@@]3(CO3)C(=O)[C@H](C)[C@@H](O)[C@@H](C)[C@@H](C)OC(=O)[C@@H]2C)O[C@@H](C)[C@@H]1O | > 20 µg/mL | inactive |  |
| Cc1c(N)c(=O)n(-c2ccccc2)n1C | > 20 µg/mL | inactive |  |
| CCn1cc(C(=O)O)c(=O)c2cc3c(cc21)OCO3 | > 20 µg/mL | inactive |  |
| CO[C@H]1C=C2CCN(C)[C@H]2C2c3cc4c(cc3C(=O)O[C@@H]21)OCO4 (stereo not given in full) | > 20 µg/mL | inactive |  |
| C[C@H](CCC(=O)O)[C@H]1CC[C@H]2[C@@H]3[C@H](O)C[C@@H]4C[C@H](O)CC[C@]4(C)[C@H]3CC[C@]12C | > 20 µg/mL | inactive |  |
| CCC[C@@H]1C[C@@H](C(=O)N[C@@H]([C@H]2O[C@H](SC)[C@H](O)[C@@H](O)[C@@H]2O)[C@@H](C)O)N(C)C1 | 11.6 µg/mL (≈ 28.5 µM) | active |  |
| COc1cc(-c2ccc(N=Nc3ccc4c(S(=O)(=O)O)cc(S(=O)(=O)O)c(N)c4c3O)c(OC)c2)ccc1N=Nc1ccc2c(S(=O)(=O)O)cc(S(=O)(=O)O)c(N)c2c1O | > 20 µg/mL | inactive |  |
| COc1cc(N)c(Cl)cc1C(=O)N[C@H]1CCN(CCCOc2ccc(F)cc2)C[C@H]1OC | 9.3 µg/mL (≈ 20 µM) | active |  |
| CCCc1cc(=O)[nH]c(=S)[nH]1 | > 20 µg/mL | inactive |  |
| CC(C)(Sc1cc(C(C)(C)C)c(O)c(C(C)(C)C)c1)Sc1cc(C(C)(C)C)c(O)c(C(C)(C)C)c1 | > 20 µg/mL | inactive |  |

| SMILES | IC50 | outcome | CC50 |
| --- | --- | --- | --- |
| N=C(N=C(N)N)N1CCOCC1 | > 20 µg/mL | inactive |  |
| COc1cc(/C=C/C(=O)N2CCC=CC2=O)cc(OC)c1OC | 11.4 µg/mL (≈ 36.1 µM) | active | 1.53 µg/mL (≈ 4.82 µM) |
| CN(C)CCOC(c1ccccc1)c1ccccc1 | > 20 µg/mL | inactive |  |
| C[C@H]1c2cccc(O)c2C(O)=C2C(=O)C3(O)C(O)=C(C(N)=O)C(=O)[C@@H](N(C)C)[C@@H]3[C@@H](O)[C@@H]21 (stereo not given in full) | 2.44 µg/mL (≈ 5.49 µM) | active |  |
| Cc1n[nH]c(=O)[nH]c1=O | > 20 µg/mL | inactive |  |
| O=C(O)[C@@H]1[C@H]2C[C@H]3c4[nH]c5ccccc5c4CCN3C[C@@H]2CC[C@@H]1O | > 20 µg/mL | inactive |  |
| CN(C)CCn1nnnc1SCC1=C(C(=O)O)N2C(=O)[C@@H](NC(=O)Cc3csc(N)n3)[C@H]2SC1 | > 20 µg/mL | inactive |  |
| COC(=O)[C@H]1[C@H]2C[C@H]3c4[nH]c5ccccc5c4CCN3C[C@@H]2CC[C@@H]1O | > 20 µg/mL | inactive |  |
| CC[N+](CC)(CC(=O)Nc1c(C)cccc1C)Cc1ccccc1 | > 20 µg/mL | inactive |  |
| NCc1ccccc1CC(=O)N[C@@H]1C(=O)N2C(C(=O)O)=C(CSc3nnnn3CC(=O)O)CS[C@H]12 | 13.8 µg/mL (≈ 26.6 µM) | active |  |
| C[C@@H]1NC(=O)NC1=O | > 20 µg/mL | inactive |  |
| CN[C@H](CC(C)C)C(=O)N[C@H]1C(=O)N[C@@H](CC(N)=O)C(=O)N[C@H]2C(=O)N[C@H]3C(=O)N[C@H](C(=O)N[C@H](C(=O)O)c4cc(O)cc(O)c4-c4cc3ccc4O)[C@H](O)c3ccc(c(Cl)c3)Oc3cc2cc(c3O[C@@H]2OC(CO)[C@@H](O)[C@H](O)[C@H]2O[C@H]2C[C@](C)(N)[C@H](O)[C@H](C)O2)Oc2ccc(cc2Cl)[C@H]1O (stereo not given in full) | 1.06 µg/mL (≈ 0.732 µM) | active |  |
| C=C1[C@@H](O)[C@]23C[C@@H]1[C@@H](O)C[C@H]2[C@@]12C4[C@@H]3C[C@@H]1[C@@](C)(CC[C@@H]2O)CN4CC | > 20 µg/mL | inactive |  |
| CC1=C(C(=O)O)N2C(=O)[C@@H](NC(=O)[C@H](N)c3ccc(O)cc3)[C@H]2SC1 | > 20 µg/mL | inactive |  |
| CNCCCC1c2ccccc2C=Cc2ccccc21 | 17.4 µg/mL (≈ 66 µM) | active | > 6 µg/mL |
| CC[C@@H](C(=O)[C@@H](C)[C@@H](O)[C@H](C)CCc1ccc(C)c(O)c1C(=O)O)[C@H]1O[C@](CC)([C@H]2CC[C@](O)(CC)[C@H](C)O2)C[C@@H]1C | 6.19 µg/mL (≈ 10.5 µM) | active | > 6 µg/mL |
| CNCCC(Oc1ccccc1OC)c1ccccc1 (stereo not given) | > 20 µg/mL | inactive |  |
| CN(C)C/C=C(\c1ccc(Br)cc1)c1cccnc1 | > 20 µg/mL | inactive |  |
| C#C[C@]1(OC(C)=O)CC[C@H]2[C@@H]3CCC4=C[C@@H](OC(C)=O)CC[C@@H]4[C@H]3CC[C@@]21C | > 20 µg/mL | inactive |  |
| CCCc1ncc(C[n+]2ccccc2C)c(N)n1 | > 20 µg/mL | inactive |  |
| CC1CS(=O)(=O)CCN1N=Cc1ccc([N+](=O)[O-])o1 (stereo not given) | 2.74 µg/mL (≈ 9.55 µM) | active |  |
| C[C@H](NCCc1ccc(O)cc1)[C@H](O)c1ccc(O)cc1 | > 20 µg/mL | inactive |  |
| CN1CCC(=C2c3ccccc3CC(=O)c3sccc32)CC1 | > 20 µg/mL | inactive |  |
| C=C(C)[C@@H]1CC[C@]2(CO)CC[C@]3(C)[C@H](CC[C@@H]4[C@@]5(C)CC[C@H](O)C(C)(C)[C@@H]5CC[C@]43C)[C@@H]12 | > 20 µg/mL | inactive | > 6 µg/mL |
| CC(N)CCCC(C)(C)O (stereo not given) | > 20 µg/mL | inactive |  |

Source: PubChem BioAssay AID1332 (Southern Research Institute, 2008)
